Screens from PubChem.
This is a sample that favours compounds with a hit; in the whole collection about 4% have one here.
Anthrax LF inh2: anthrax lethal factor protease inhibition; P15917; multiplex microsphere protease cleavage assay, LF; inhibition, % at 10 µM; 0.12% of 360,000 active; AID 588501
MazEF act: MazEF (E. coli) toxin RNase activation; activation, % at 20 µM; P0AE70; FAM/BHQ RNA-DNA oligo cleavage fluorescence, 5 h; 0.32% of 350,000 active; AID 504720; in the data active means activation above about 50%
BoNT F protease: BoNT F light chain protease inhibition; Multiplex microsphere protease cleavage assay, flow cytometry; inhibition, % at 10 µM; 0.22% of 360,000 active; AID 588497; in the data active means inhibition above about 35%, passing the limit was not always enough; inconclusive means no clear call, values can overlap the other calls
Autofluor counter: counter-screen for toxin protease inhibitors: compound fluorescence | 3.1% of 360,000 active | fluorescence intensity (test concentration not listed) | compound autofluorescence counterscreen, microsphere flow cytometry; active compounds read high | AID 624483; in the data active means fluorescence intensity above about 16000; inconclusive means no clear call, values can overlap the other calls
DUSP3 inh: blocks human VHR1 dual specificity phosphatase | P51452 | recombinant VHR phosphatase, pNPP absorbance | inhibition, % at 13.3 µM | 0.52% of 290,000 active | AID 1654; in the data active means inhibition above about 50%
BoNT A protease: BoNT A light chain protease inhibition | inhibition, % at 10 µM | multiplex microsphere protease substrate cleavage, flow cytometry | AID 588499 | 0.17% of 360,000 active
A number is an active result; . = inactive; ? = inconclusive; / = no result shown. Unless noted, no stated cut-off is given here; in the data, active means inhibition above about 30%; inconclusive means no clear call, values can overlap the other calls; inactive means below that.

SMILES	Anthrax LF inh2	MazEF act	BoNT F protease	Autofluor counter	DUSP3 inh	BoNT A protease
O=C(Nc1ccon1)c1ccc2c(c1)OCO2	.	.	.	16433	.	?
CC(=O)N(C(C)=O)c1c(N2CCOCC2)c2ccccc2oc1=O	.	.	.	21404	.	.
Cc1nn(S(=O)(=O)c2ccc(Cl)cc2)c(C)c1S(=O)(=O)N1CCOCC1	.	.	.	.	.	.
CCOc1ccc(-n2nc3ccc(NC(=O)c4ccc5c(c4)OCCO5)cc3n2)cc1	.	59	.	.	.	.
O=C(O)C1C2C=CC(C2)C1C(=O)NCc1ccccn1 (centres undefined)	/	/	/	/	.	/
Cc1cc(N/C(=N\S(=O)(=O)c2ccc(F)cc2F)c2ccccc2)no1	.	.	.	17822	.	.
COc1c(CC=C(C)C)cc(C2CC(=O)c3c(O)cc(O)cc3O2)c(CC=C(C)C)c1O (centres undefined)	/	.	/	/	/	/
CCC(C)NC(=O)Nc1ccccc1F (centres undefined)	.	.	.	.	.	.
CC(NC(=O)COC(=O)Cc1ccsc1)C1CC2CCC1C2 (centres undefined)	.	.	.	24292	.	.
O=C(Nc1ccc2nsnc2c1)c1ccc2c(c1)OCO2	.	.	.	23719	.	.
O=C(OCC(=O)N1CCN(C(=O)c2ccco2)CC1)c1cc(-c2cccc(Br)c2)nc2ccccc12	.	.	.	24517	.	.
C/C(CC(C)C)=N\NC(=O)Nc1ccccc1	.	.	.	.	51	.
Cc1cc(=O)oc2cc(OC(C)C(=O)N3CCOCC3)ccc12 (centres undefined)	.	.	.	23796	.	.
O=C1c2ccccc2C(=O)N1c1cc([N+](=O)[O-])ccn1	.	.	.	.	.	.
CC(C)(C)C(=O)N(CCN(C(=O)C(C)(C)C)c1ccccc1)c1ccccc1	.	.	.	23201	.	.
COc1ccccc1NC(=O)Cn1cc(C#N)c2ccccc21	.	.	.	.	.	.
CC(C)(C)n1nc2c(c1NC(=O)CCCc1ccccc1)CS(=O)C2 (centres undefined)	.	.	.	.	.	.
c1ccc(Cc2nnc3sc(Nc4ccccc4)nn23)cc1	.	.	.	16579	.	?
CCc1nnc2sc(-c3cc(-c4ccccc4)nc4ccccc34)nn12	.	.	.	19922	.	.
CCC(C(=O)O)N1C(=O)c2ccccc2C1=O (centres undefined)	.	.	.	.	.	.
COc1cccc(-n2c(CN3CCN(Cc4ccccc4)CC3)nc3ccc([N+](=O)[O-])cc3c2=O)c1	/	/	/	/	.	/
N/C(=N\OC(=O)CCC1CCCCC1)c1cccnc1	.	.	.	21493	.	.
Cc1cc(-c2nn(-c3ccccc3F)cc2CN2CCN(c3ccncc3)CC2)c(C)s1	.	.	.	.	.	.
CCCC(=O)n1nc(-c2cccnc2)nc1N	.	.	.	23837	.	?
CCCCCC(=O)N/N=C/c1cccs1	.	.	.	22461	.	.
SMILES	Anthrax LF inh2	MazEF act	BoNT F protease	Autofluor counter	DUSP3 inh	BoNT A protease
Cc1cccc(C)c1NC(=O)CSc1nc(C)c(CC(=O)c2ccc(Br)cc2)c(C)c1C#N	.	.	.	.	.	.
CC(C)C1Cc2nc(Cl)c(C#N)cc2CO1 (centres undefined)	.	.	?	.	.	?
CCCC(=O)Nn1cnc2c(c1=O)C1(CCCC1)Cc1ccccc1-2	.	.	.	.	.	.
COc1cc(C(=O)NCCc2ccc(F)cc2)ccc1OCC(=O)N1CCOCC1	/	.	/	/	/	/
O=C(Nc1cccc2ncccc12)c1ccc(-c2ccc(Br)cc2)o1	.	.	.	20512	.	.
CC(C)c1nc2oc3ccccc3c(=O)c2c(=O)n1-c1ccccc1	.	.	.	17355	.	.
Cc1cccc(NC(=O)C(=O)C2C(=O)Nc3ccccc32)c1 (centres undefined)	.	.	.	.	.	.
CC(=O)NS(=O)(=O)c1ccc(NC(=O)NC2CCCCC2)cc1	.	.	.	23046	.	.
O=C(NN1C(=O)/C(=C/c2cccs2)SC1=S)c1ccncc1	.	.	.	.	.	.
CCOc1ccc(C(=O)N2CCn3c2nc2ccccc23)cc1	.	.	.	.	.	.
CCc1cc(C(=O)N/N=C/c2ccc(O)cc2O)c2ccccc2n1	.	.	.	.	.	.
FC(F)(F)c1cnc(Sc2nnc(-c3cccs3)n2CC2CCCO2)c(Cl)c1 (centres undefined)	.	.	.	20185	.	.
N#C/C(=C\c1ccco1)c1nc2ccccc2s1	.	54	.	.	.	.
Cc1cc(C)c2c(n1)nn1c(NCCN3CCOCC3)cc(C)nc21	.	.	.	23370	.	.
CNC(=S)NNC(=O)CCn1nc(C)c(Br)c1C	.	.	.	.	.	.
CCC(C(=O)N1CCN(Cc2ccc3c(c2)OCO3)CC1)n1c(=O)[nH]c2ccccc2c1=O (centres undefined)	.	.	.	.	51	.
COC(=O)c1cc2n(n1)CCN(Cc1ccc(C)cc1)C2=O	.	.	.	.	.	.
COc1ccc(S(=O)(=O)NC2CC(C)(C)NC(C)(C)C2)cc1	.	.	.	.	.	.
O=S(=O)(Nc1ncccn1)c1ccc(NC(=S)N2CCN(c3cccc(C(F)(F)F)c3)CC2)cc1	.	.	.	?	.	.
CN(C)Cc1c(C(=O)N/N=C/c2ccncc2)nnn1-c1nonc1N	.	.	42	.	.	.
CCc1cc(=O)oc2c(C)c(OCC(=O)NCCCN3CCCC3=O)ccc12	.	.	.	.	.	.
COc1ccc(C2CCCCCN2Cc2nc3ccccc3c(=O)n2CC(N)=O)cc1 (centres undefined)	.	.	.	.	.	.
NCC(c1ccc(Cl)cc1Cl)c1c[nH]c2ccccc12 (centres undefined)	.	.	?	.	.	.
CN(C)c1ccc(/C=N/NC(=O)c2nnn(-c3nonc3N)c2COc2ccc(F)cc2)cc1	32	.	.	.	.	.
Cc1ccccc1NC(=O)Nc1ccc(C(F)(F)F)cc1	.	.	.	.	.	.
SMILES	Anthrax LF inh2	MazEF act	BoNT F protease	Autofluor counter	DUSP3 inh	BoNT A protease
CCC/C=N/Nc1nnc(Cc2ccccc2)c(=O)[nH]1	.	.	.	.	/	.
CCN(CC)C1CCN(C(=O)CCc2nnc(CCCCc3ccccc3)o2)C1 (centres undefined)	.	.	.	.	.	.
CCN(CCNc1ccc([N+](=O)[O-])c2cccnc12)S(=O)(=O)c1ccccc1	.	138	.	.	.	.
COc1ccc(CN2CCN(C(=O)c3cc(OC)c(OC)c(OC)c3)CC2)cc1OC	.	.	.	22314	.	?
CC(=O)Nc1ccc(NC2=Nc3ccccc3N3C2=Nc2c(c(C)nn2-c2ccccc2)C3c2ccccc2)cc1 (centres undefined)	68	.	.	.	.	147
CS(=O)(=O)N(CC(=O)N1CCCCCC1)Cc1ccc(Cl)cc1	.	.	.	22456	.	?
CC1(C)C2CCC1(C)C(NC(=O)CCN1CCCCC1)C2 (centres undefined)	.	.	.	.	.	.
